The results in this text go back to PubChem BioAssay.

Values without a mark were called inactive. For part of these data: Results with a measured potency or affinity are listed apart. Active and inactive are the calls of the source. Unless noted, the rule behind the calls is not given here.

Usually inhibition stands for the drop in the measured response relative to a control, in per cent.

Experiment [1] can be described thus: antimalarial activity against Dd2 strain (AID 2302;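 active = growth inhibition above 50% at the single 2 µM test dose, taken to imply half-maximal potency below 2 µM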;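 note: 0% = DMSO untreated growth and 100% = chloroquine plus artemisinin killed control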). The settings on record: P. falciparum Dd2 in RBCs, LDH growth readout, 72 h; at 2 µM; stronger effect = higher value.
Experiment [2] can be described thus: human hepatoma cell viability loss – ATP luminescence, cytotoxicity control for P. falciparum antimalarial project, primary screen (AID 2303;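 active = inhibition above 50%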;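 note: 0% = DMSO wells and 100% = digitonin-killed cells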). The conditions noted are these: HepG2 viability, 24-48 h, at 10 µM, stronger effect = higher value.
Experiment [3] deals with L-lactate dehydrogenase (Plasmodium falciparum (isolate CDC / Honduras)) (UniProt Q27743). The experiment can be described thus: PfLDH activity inhibition – cell lysate, 3D7 strain, counter-screen for P. falciparum growth inhibition project (AID 2304).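 Note: 0% = vehicle and 100% = reference inhibitor.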 The settings on record: P. falciparum 3D7 crude extract, LDH APAD/NBT absorbance; at 2 µM; stronger effect = higher value. For orientation: The purpose of a counterscreen is to sort out artefacts and off-target activity.

Experiment [4] is described as follows: inhibition of 3D7 malaria parasite growth – strain 3D7 (AID 2306).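 Note: 0% = DMSO wells and 100% = chloroquine plus artemisinin control wells.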 The conditions noted are these: P. falciparum 3D7 erythrocytic growth, LDH absorbance, 72 h; at 2 µM; stronger effect = higher value.
Experiment [5] concerns the target Calcium-dependent protein kinase 1 (Plasmodium falciparum (isolate 3D7)) (UniProt P62344). Put plainly: PfCDPK1 kinase inhibitors, biochemical, TCAMS library (AID 1159585; cut-off not given, nearly all actives have IC50 up to about 0.98 µM;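 note: inhibitors leave more ATP so luminescence rises with inhibition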). The conditions noted are these: recombinant PfCDPK1, Kinase-Glo ATP depletion luminescence.
Experiment [6] concerns the target Plasmodium falciparum protein kinase 6 (PK6, PF3D7_1337100) (UniProt Q8IDW1). Put plainly: PfPK6 kinase inhibitors, biochemical, TCAMS library (AID 1159586). The conditions noted are these: recombinant PfPK6, Kinase-Glo ATP depletion luminescence. (Kinase-Glo measures the ATP left after a reaction by luminescence.)
In experiment [7] the target is Protein kinase 7 (PK7), Plasmodium falciparum 3D7 (PF3D7_0213400) (UniProt Q7YTF7). Put plainly: inhibition of Plasmodium PK7 catalytic activity – biochemical, TCAMS antimalarial set, Kinase-Glo luminescence (AID 1159587). The settings on record: recombinant PfPK7, Kinase-Glo ATP depletion luminescence.
Experiment [8] concerns the target Calcium-dependent protein kinase 4 (Plasmodium falciparum (isolate 3D7)) (UniProt Q8IBS5). Put plainly: PfCDPK4 kinase inhibitors, biochemical, TCAMS library (AID 1159588; cut-off not given, nearly all actives have IC50 up to about 0.91 µM). The conditions noted are these: recombinant PfCDPK4, Kinase-Glo ATP depletion luminescence.

Chain of Protein kinase 7 (PK7), Plasmodium falciparum 3D7 (PF3D7_0213400) (Q7YTF7 1-343): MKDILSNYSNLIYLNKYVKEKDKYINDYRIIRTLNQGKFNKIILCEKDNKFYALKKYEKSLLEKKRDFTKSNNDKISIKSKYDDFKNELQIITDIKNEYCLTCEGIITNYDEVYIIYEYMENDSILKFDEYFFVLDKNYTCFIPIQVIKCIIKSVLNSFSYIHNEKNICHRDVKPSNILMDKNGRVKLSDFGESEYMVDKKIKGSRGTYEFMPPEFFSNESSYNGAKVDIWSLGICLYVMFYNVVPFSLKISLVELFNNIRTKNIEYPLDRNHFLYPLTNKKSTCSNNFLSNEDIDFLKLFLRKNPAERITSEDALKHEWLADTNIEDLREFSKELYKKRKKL
Chain of Calcium-dependent protein kinase 4 (Plasmodium falciparum (isolate 3D7)) (Q8IBS5 whole entry, looked up): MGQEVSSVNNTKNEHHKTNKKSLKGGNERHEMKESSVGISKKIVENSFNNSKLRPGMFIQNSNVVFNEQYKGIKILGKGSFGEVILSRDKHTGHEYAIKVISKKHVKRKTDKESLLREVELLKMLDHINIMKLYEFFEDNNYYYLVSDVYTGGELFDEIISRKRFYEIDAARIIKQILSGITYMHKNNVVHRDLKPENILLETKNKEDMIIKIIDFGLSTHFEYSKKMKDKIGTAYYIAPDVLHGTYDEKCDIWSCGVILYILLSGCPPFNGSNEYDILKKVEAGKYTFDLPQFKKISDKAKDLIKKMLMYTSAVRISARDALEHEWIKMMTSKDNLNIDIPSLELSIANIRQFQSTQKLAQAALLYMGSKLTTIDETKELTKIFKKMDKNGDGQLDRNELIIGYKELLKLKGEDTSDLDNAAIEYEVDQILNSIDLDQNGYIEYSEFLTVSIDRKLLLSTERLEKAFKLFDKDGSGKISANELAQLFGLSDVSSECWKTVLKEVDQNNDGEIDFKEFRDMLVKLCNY
Chain of Plasmodium falciparum protein kinase 6 (PK6, PF3D7_1337100) (Q8IDW1 1-305): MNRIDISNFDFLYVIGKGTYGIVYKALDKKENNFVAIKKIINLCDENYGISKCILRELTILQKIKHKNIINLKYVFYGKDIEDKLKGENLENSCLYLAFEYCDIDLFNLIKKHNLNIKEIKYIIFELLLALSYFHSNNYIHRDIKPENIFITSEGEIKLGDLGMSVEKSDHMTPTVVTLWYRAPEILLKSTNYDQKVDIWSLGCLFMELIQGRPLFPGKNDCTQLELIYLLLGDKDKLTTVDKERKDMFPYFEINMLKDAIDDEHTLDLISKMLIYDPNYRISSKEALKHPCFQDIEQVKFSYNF
Chain of L-lactate dehydrogenase (Plasmodium falciparum (isolate CDC / Honduras)) (Q27743 whole entry, looked up): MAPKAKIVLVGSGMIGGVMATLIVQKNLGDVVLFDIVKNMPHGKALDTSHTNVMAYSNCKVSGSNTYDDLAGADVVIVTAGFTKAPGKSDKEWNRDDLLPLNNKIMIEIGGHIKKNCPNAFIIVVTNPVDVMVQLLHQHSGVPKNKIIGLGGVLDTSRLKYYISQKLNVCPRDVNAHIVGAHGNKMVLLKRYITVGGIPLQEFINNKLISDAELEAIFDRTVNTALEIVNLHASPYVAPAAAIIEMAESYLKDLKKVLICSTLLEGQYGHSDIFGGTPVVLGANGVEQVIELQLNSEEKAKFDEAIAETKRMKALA
Chain of Calcium-dependent protein kinase 1 (Plasmodium falciparum (isolate 3D7)) (P62344 whole entry, looked up): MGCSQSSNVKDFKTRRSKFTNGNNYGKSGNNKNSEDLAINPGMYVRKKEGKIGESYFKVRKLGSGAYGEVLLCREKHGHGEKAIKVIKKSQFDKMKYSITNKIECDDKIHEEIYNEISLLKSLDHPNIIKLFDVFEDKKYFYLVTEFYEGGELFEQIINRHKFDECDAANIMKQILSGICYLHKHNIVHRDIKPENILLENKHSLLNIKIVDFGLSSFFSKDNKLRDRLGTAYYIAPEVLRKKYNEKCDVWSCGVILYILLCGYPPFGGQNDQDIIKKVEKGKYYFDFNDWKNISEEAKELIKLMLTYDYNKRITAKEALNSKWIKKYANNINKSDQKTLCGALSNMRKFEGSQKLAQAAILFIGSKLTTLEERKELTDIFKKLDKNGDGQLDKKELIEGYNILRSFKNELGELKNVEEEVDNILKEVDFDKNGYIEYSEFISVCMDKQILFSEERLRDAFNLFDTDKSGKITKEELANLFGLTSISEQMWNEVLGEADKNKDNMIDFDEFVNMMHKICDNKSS

`O=C(NCC1CCC(C(=O)NC2CCCc3ccccc32)CC1)c1ccc(O)c(-c2ccc(Cl)c(Cl)c2)c1` (stereo not drawn): the growth inhibition in experiment [1] was 86% (active); in experiment [4] it was 93% (active). For the same compound, the inhibition in experiment [2] is -5%; in experiment [3] it was -4%. Further, the result in experiment [5], in experiment [6], in experiment [7] and in experiment [8] was inactive.
As for `CNC(=O)COC(=O)c1c2c(nc3ccccc13)C(=Cc1ccc3c(c1)OCO3)CCC2`, the values for the growth inhibition in experiment [1] and in experiment [4] were 36% and 83% (active), respectively. For the same compound, the inhibition in experiment [2] was 7%; in experiment [3], -2%. Besides, the result in experiment [5], in experiment [6], in experiment [7] and in experiment [8] was inactive.
Regarding `NC(=O)c1ccc(C(=O)Nc2cccc(-c3csc(-c4nc5ccccc5[nH]4)c3)c2)cc1`, the growth inhibition in experiment [1] is 35%; in experiment [4] it was 100% (active). Also, the inhibition in experiment [2] was 14%; in experiment [3], -4%. The outcome in experiment [5], in experiment [6], in experiment [7] and in experiment [8] was inactive.
Regarding `CCCC(CNCc1cccc(OC(F)(F)F)c1)CNc1cc(=O)c2ccccc2[nH]1` (stereo not drawn), the growth inhibition is 95% (active) in experiment [1] and 101% (active) in experiment [4]. The inhibition in experiment [2] is -4%; in experiment [3], -2%. In addition, the outcome in experiment [5], in experiment [6], in experiment [7] and in experiment [8] was inactive.
Regarding `O=C(c1ccc(Cl)c(Cl)c1)N1CCc2c([nH]c3ccccc23)C1CN1CCCC1` (stereo not drawn), the growth inhibition in experiment [1] was 16%; in experiment [4], 94% (active). Further, the inhibition in experiment [2] is 83% (active); in experiment [3], 2%. Also, the outcome in experiment [5], in experiment [6], in experiment [7] and in experiment [8] was inactive.
`CC(C)(C)c1ccc(CN2CCC(CNC(=O)c3cc(-c4ccccc4C(F)(F)F)cs3)C2)cc1` (stereo not drawn): the growth inhibition is 11% in experiment [1] and 92% (active) in experiment [4]. Also, the inhibition was 61% (active) in experiment [2] and -3% in experiment [3]. The result in experiment [5], in experiment [6], in experiment [7] and in experiment [8] was inactive.
On to `Clc1ccc2c(Cl)c(CNCCCNc3nc4ccccc4[nH]3)[nH]c2c1`, for which the values for the growth inhibition in experiment [1] and in experiment [4] were 7% and 101% (active), respectively. In addition, the values for the inhibition in experiment [2] and in experiment [3] were 38% and -1%, respectively. Also, the outcome in experiment [5], in experiment [6], in experiment [7] and in experiment [8] was inactive.
Take `COc1ccc(CNCc2ccccc2)cc1-c1ccc(S(=O)(=O)NCCN2CCCC2)c(F)c1`: the growth inhibition in experiment [1] is 42%; in experiment [4], 87% (active). Besides, the inhibition was 29% in experiment [2] and 5% in experiment [3]. Moreover, the outcome in experiment [5], in experiment [6], in experiment [7] and in experiment [8] was inactive.
With `Cc1cc(N[C@@H](Cc2ccccc2)C(=O)NCCc2ccccc2)nc(NCCc2ccccc2)n1`, the growth inhibition was 57% (active) in experiment [1] and 100% (active) in experiment [4]. Besides, the inhibition is -4% in experiment [2] and -2% in experiment [3]. Also, the result in experiment [5], in experiment [6], in experiment [7] and in experiment [8] was inactive.
Turning to `c1ccc2c(NCCCCCCCCNc3ccnc4ccccc34)ccnc2c1`, the growth inhibition in experiment [1] is 35%; in experiment [4], 101% (active). Moreover, the inhibition is 57% (active) in experiment [2] and -1% in experiment [3]. Moreover, the result in experiment [5], in experiment [6], in experiment [7] and in experiment [8] was inactive.
For the compound `Cc1cnc(CCNC(=O)c2cc(-c3ccc(Cl)cc3)cs2)[nH]1`, the growth inhibition in experiment [1] is 7%; in experiment [4], 101% (active). The inhibition in experiment [2] was 12%; in experiment [3], 4%. In addition, the outcome in experiment [5], in experiment [6], in experiment [7] and in experiment [8] was inactive.
Consider `COc1ccc(CCNc2nc(SCc3ccccc3Cl)nc3ccccc23)cc1OC`, for which the results for the growth inhibition in experiment [1] and in experiment [4] were 2% and 94% (active), respectively. Also, the figures for the inhibition in experiment [2] and in experiment [3] were 27% and 0%, respectively. The outcome in experiment [5], in experiment [6], in experiment [7] and in experiment [8] was inactive.
Turning to `CN(CCN(C)C(=O)NCc1ccccc1)C(=O)NCc1ccccc1`, the growth inhibition in experiment [1] is 0%; in experiment [4], 101% (active). Moreover, the inhibition in experiment [2] was 2%; in experiment [3], 1%. Further, the result in experiment [5], in experiment [6], in experiment [7] and in experiment [8] was inactive.
For `CN(C)CCCOc1cccc(CCNCc2cccc(Oc3ccc(Cl)cc3)c2)c1`, the growth inhibition in experiment [1] is 67% (active); in experiment [4], 93% (active). The inhibition in experiment [2] is 72% (active); in experiment [3], -3%. Moreover, the outcome in experiment [5], in experiment [6], in experiment [7] and in experiment [8] was inactive.
Consider `CCCCC(CC)C(=O)C(NC(=O)[C@H](CSC(c1ccccc1)(c1ccccc1)c1ccccc1)NC(=O)OC(C)(C)C)C(=O)OC` (stereo partly drawn), for which the growth inhibition in experiment [1] was 31%; in experiment [4] it was 88% (active). Moreover, the inhibition in experiment [2] was 8%; in experiment [3], 0%. Moreover, the result in experiment [5], in experiment [6], in experiment [7] and in experiment [8] was inactive.
Consider `CCOC(=O)N1CCC(NC(=O)c2ccc(C(C)(C)C)cc2OC)CC1`, for which the growth inhibition in experiment [1] was -5%; in experiment [4] it was 88% (active). The inhibition was -7% in experiment [2] and 0% in experiment [3]. Besides, the result in experiment [5], in experiment [6], in experiment [7] and in experiment [8] was inactive.
`CN(C)CCNC(=O)c1ccc(-c2cnc3ccc(NCc4ccc(Cl)c(Cl)c4)nn23)cc1`: the growth inhibition in experiment [1] and in experiment [4] was 98% (active) each time. For the same compound, the inhibition in experiment [2] was 60% (active); in experiment [3] it was -5%. For the same compound, the result in experiment [5], in experiment [6], in experiment [7] and in experiment [8] was inactive.
On to `Cc1cc(-c2nc3ccc(C(=N)N)cc3[nH]2)c(C)cc1-c1nc2ccc(C(=N)N)cc2[nH]1`, for which the growth inhibition was 97% (active) in experiment [1] and 96% (active) in experiment [4]. The inhibition in experiment [2] is 0%; in experiment [3] it was -1%. The result in experiment [5], in experiment [6], in experiment [7] and in experiment [8] was inactive.
Turning to `COc1ccc(-c2nc3c(N)nc(N)nc3nc2C(C)C)cc1`, the results for the growth inhibition in experiment [1] and in experiment [4] were -4% and 96% (active), respectively. In addition, the results for the inhibition in experiment [2] and in experiment [3] were 71% (active) and 6%, respectively. Also, the result in experiment [5], in experiment [6], in experiment [7] and in experiment [8] was inactive.
On to `CCCCCN1CCCCC(NS(=O)(=O)c2ccc(C(=O)Nc3cccc(C(F)(F)F)c3)cc2)C1` (stereo not drawn), for which the growth inhibition in experiment [1] was 2%; in experiment [4] it was 93% (active). The inhibition in experiment [2] is 14%; in experiment [3], -2%. Also, the outcome in experiment [5], in experiment [6], in experiment [7] and in experiment [8] was inactive.
`Cc1cc(-c2ccc3c(c2)CCN(CCC2CCC(NC(=O)/C=C/c4ccccc4F)CC2)CC3)on1` (stereo not drawn): the growth inhibition was 13% in experiment [1] and 94% (active) in experiment [4]. For the same compound, the inhibition in experiment [2] was 26%; in experiment [3] it was -4%. Also, the outcome in experiment [5], in experiment [6], in experiment [7] and in experiment [8] was inactive.
